This note sets out measurements from PubChem BioAssay (NCATS).

Calls of active or inactive are those of the source. The call rests on the fitted dose curve. Some results are limits rather than exact numbers.
Potency means the concentration at half of the fitted maximal effect.

In the assay the target is Glucocorticoid receptor (Homo sapiens) (UniProt P04150). Kind of assay: GR-EFC Redistribution (AID 451). Particulars: CHO-K1 GR-EFC translocation, beta-gal luminescence, 2 h. From the text: NIH Molecular Libraries Screening Centers Network [MLSCN]
Sequence of Glucocorticoid receptor (Homo sapiens) (P04150 whole entry, looked up): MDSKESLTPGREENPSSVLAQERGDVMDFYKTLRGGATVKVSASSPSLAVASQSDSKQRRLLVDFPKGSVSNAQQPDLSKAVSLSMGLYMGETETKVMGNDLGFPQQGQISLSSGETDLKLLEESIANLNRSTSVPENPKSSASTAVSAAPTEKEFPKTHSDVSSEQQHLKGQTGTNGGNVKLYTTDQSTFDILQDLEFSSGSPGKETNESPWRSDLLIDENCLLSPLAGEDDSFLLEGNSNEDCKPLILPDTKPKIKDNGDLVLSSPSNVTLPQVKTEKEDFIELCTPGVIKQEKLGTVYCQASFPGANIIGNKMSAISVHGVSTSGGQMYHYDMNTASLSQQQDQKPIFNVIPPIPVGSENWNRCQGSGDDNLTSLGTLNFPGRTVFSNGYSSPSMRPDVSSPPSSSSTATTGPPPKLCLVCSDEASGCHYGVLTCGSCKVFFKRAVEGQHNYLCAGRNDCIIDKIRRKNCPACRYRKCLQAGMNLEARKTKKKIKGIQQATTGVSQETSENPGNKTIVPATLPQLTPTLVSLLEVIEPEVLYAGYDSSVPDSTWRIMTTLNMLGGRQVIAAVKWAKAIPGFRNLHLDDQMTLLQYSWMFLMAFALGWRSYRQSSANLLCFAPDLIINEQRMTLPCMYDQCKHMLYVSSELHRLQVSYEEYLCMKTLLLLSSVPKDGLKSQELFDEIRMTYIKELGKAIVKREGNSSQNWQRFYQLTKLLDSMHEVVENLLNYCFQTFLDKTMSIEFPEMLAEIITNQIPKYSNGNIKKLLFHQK
NIH Chemical Genomics Center [NCGC]
The glucocorticoid receptor (GR) is a cytoplasmic receptor that belongs to the nuclear receptor family of ligand-dependent transcription factors. Upon glucocorticoid binding to its receptor, the glucocorticoid-GR complex translocates into the nucleus, where it binds as a dimer to specific DNA sequences (glucocorticoid response elements), enhancing or suppressing transcription of a wide variety of glucocorticoid-responsive genes. In addition to their important roles in normal physiology and metabolism, glucocorticoids are administered exogenously as treatments for a wide variety of allergic, autoimmune, and neoplastic conditions. Identification of compounds that modulate aspects of GR signalling would be useful in dissecting glucocorticoid response pathways as well as developing GR modulators with more targeted clinical effects.
Traditionally, GR modulators have been identified using receptor binding or direct transactivation assays. However, assays for glucocorticoid-dependent nuclear translocation can also be used to screen for compounds affecting GR signaling.
Immunocytochemical staining has been used to assay for GR translocation, but is not suitable for high throughout screening due to the multiple reagent addition and wash steps required. Recently, a novel cell-based GR assay in Enzyme Fragment Complementation (EFC) format was developed by DiscoveRx (Fremont, CA). The assay uses EFC of b-galactosidase (b-gal) as an indicator of GR-translocation in engineered CHO-K1 biosensor cells. The enzyme acceptor (EA) fragment of b-gal resides in the nucleus , as designed through the use of a proprietary set of sequence additions and modifications. The small peptide enzyme donor (ED) fragment of b-gal is fused directly to the C-terminus of GR, and is localized in the cytoplasm is the absence of receptor signaling. Upon binding to a GR ligand, the complex translocates to the nucleus, where intact enzyme activity is restored by complementation and b-gal activity is detected. We optimized this GR-EFC assay in homogenous 1536-well plate assay format for high throughput screening.
NCGC Assay Protocol Summary:
CHO-K1 cells stably expressing NLS-enzyme acceptor fragment (EA) of b-gal and GR-enzyme donor (ED) fragment of b-gal were maintained in F12 medium (Invitrogen, Carlsbad, CA) at 37 Celsius degrees under a humidified atmosphere containing 5% CO2 and 95% air. The medium contained 10% FBS, 2 mM L-glutamine, 50 U/ml penicillin 50 ug/ml streptomycin, and 250 ug/ml hygromycin and 500 ug/ml G418 (Invitrogen).
GR-translocation was measured beta-gal enzyme activity using the PathHunter Detection Kit containing cell membrane permeablizing reagent and beta-gal substrate (DiscoveRx, Fremont, CA). All compounds were screened as titrations from 0.6 nM to 46 uM final concentration. The assay was performed in 1536-well format as follows:
5 uL cell suspension (1,000 cells)/well
Incubation at 37 Celsius degrees for two hours
1.25 uL 1X detection buffer from the kit supplied by DiscoveRx
Incubation at room temperature for one hour
Read plate in luminescence mode in ViewLux plate reader (PerkinElmer)
Keywords: NIH Roadmap, MLSCN, MLI, MLSMR, GR-EFC, GREFC, qHTS, NCGC
For the compound `CN(C)CN1CSC(=S)N(CN(C)C)C1`, the Potency is > 9.22 µM (inactive).

Consider `CN(C)Cc1cc(C(C)(C)C)cc(CNC2CCCCC2)c1O`, for which the Potency is > 9.22 µM (inactive).

On to `S[C@@H]1CCCN(Cc2ccccc2)C1`, for which the Potency was > 9.22 µM (inactive).

Consider `c1ccc2sc(SCSc3nc4ccccc4s3)nc2c1`, for which the Potency was > 9.22 µM (inactive).

On to `O=C(O)C1C(C(=O)O)C(C(=O)O)C1C(=O)O` (stereo not given), for which the Potency was > 9.22 µM (inactive).

`N#CC(=NCCO)C1=C(O)c2ccccc2C1=O`: the Potency was > 9.22 µM (inactive).

Consider `O=C1c2cccc([N+](=O)[O-])c2C(=O)N1c1ncn[nH]1`, for which the Potency was > 9.22 µM (inactive).

Regarding `Cc1cc(Cc2cc(C)cc(C(C)(C)C)c2O)c(O)c(Cc2cc(C)cc(C(C)(C)C)c2O)c1`, the Potency was > 9.22 µM (inactive).

As for `C(/C=C\c1ccccc1)=Nc1ccc2c(c1)Cc1ccccc1-2`, the Potency is > 9.22 µM (inactive).

Turning to `CCOc1ccc(N=NS(=O)(=O)O)cc1`, the Potency is > 9.22 µM (inactive).

`NC(N)=NC(N)=Nc1ccc(S(=O)(=O)O)cc1`: the Potency was > 9.22 µM (inactive).

In the case of `O=S(=O)(O)CCCc1cccc2ccccc12`, the Potency is > 9.22 µM (inactive).

With `O=S(=O)(O)c1ccc(N=Nc2ccccc2)cc1`, the Potency was > 9.22 µM (inactive).

For `O=C(O)[C@@H]1CCCN1Cc1cc2ccccc2c2ccccc12`, the Potency is > 9.22 µM (inactive).

Turning to `O=S(=O)(O)c1ccc(-c2nnc(-c3ccccn3)nc2-c2ccc(S(=O)(=O)O)o2)o1`, the Potency was > 9.22 µM (inactive).

For `O=C(O)c1ccc(CNCc2ccccc2)cc1`, the Potency is > 9.22 µM (inactive).

For the compound `CN(Cc1cc(Br)cc(Br)c1O)Cc1c(O)ccc2ccccc12`, the Potency is > 9.22 µM (inactive).

Take `O=C(O)/C=C\[C@H](O)c1ccc(Cl)cc1`: the Potency is > 46 µM (inactive).

Take `C[C@]12C=CC(=O)C=C1CC[C@@H]1[C@H]3C[C@@H](O)[C@](O)(C(=O)CO)[C@]3(C)C[C@H](O)[C@]12F`: the Potency is 0.273 µM (active).

With `Nc1nc(N)[n+]([O-])c(N)c1NCO`, the Potency was > 9.22 µM (inactive).

As to `NC[C@H](O)C1CCCCCCC1`, the Potency was > 46 µM (inactive).

For the compound `CC(=O)O[C@]1(C)N=NC2(CCCCC2)O1`, the Potency is > 9.22 µM (inactive).

As for `O=S(=O)(O)c1cc(N=Nc2cccc3ccccc23)c(O)c2ncccc12`, the Potency was > 9.22 µM (inactive).

With `O[C@@H](COc1ccc(Cl)cc1Cl)CN1CCCC1`, the Potency is > 9.22 µM (inactive).

For `S=c1nc(-c2nc(=S)[nH]c3c2CCCCCCCCCC3)c2c([nH]1)CCCCCCCCCC2`, the Potency was > 9.22 µM (inactive).

As to `O=C(O)Cn1ccnc1[N+](=O)[O-]`, the Potency is > 9.22 µM (inactive).

For the compound `COc1cc(NCCC(=O)O)c2ncccc2c1`, the Potency is > 9.22 µM (inactive).

As to `O=C(O)c1cc(C(=O)O)cc(N2C(=O)c3ccccc3C2=O)c1`, the Potency is > 9.22 µM (inactive).

As for `O=C(O)c1ccc(/C=N\N=C2c3ccccc3-c3ccccc32)cc1`, the Potency is > 9.22 µM (inactive).

With `O=C1C2=C(Nc3cc([N+](=O)[O-])ccc3N2)O[C@@H]1c1c[nH]c2ccc(COc3ccccc3)cc12`, the Potency is > 9.22 µM (inactive).

For `c1cncc(CNc2ncn[nH]2)c1`, the Potency is > 9.22 µM (inactive).

With `O=C1C=C(Nc2nc(C(=O)O)cc(=O)[nH]2)c2ccccc2C1=O`, the Potency is > 9.22 µM (inactive).

In the case of `Fc1cccc(Cl)c1/C=N\N=C1c2ccccc2-c2ccccc21`, the Potency was > 9.22 µM (inactive).

Consider `CC(C)[C@@H]1NC(=O)[C@H](CCCCN)NC(=O)[C@H](Cc2c[nH]c3ccccc23)NC(=O)[C@H](Cc2ccc(O)cc2)NC(=O)[C@H](C)N(C)C(=O)[C@H](Cc2ccccc2)NC1=O`, for which the Potency was > 46 µM (inactive).

Take `CC(=O)[C@@H]1CC[C@@H]2[C@@H]3CC=C4C[C@H](OS(=O)(=O)O)CC[C@@]4(C)[C@H]3CC[C@]21C`: the Potency is > 46 µM (inactive).

With `O=C(O)c1ccccc1-c1ccccc1C(=O)c1ccccc1`, the Potency was > 9.22 µM (inactive).

Consider `FC(F)(F)c1cc(NC(=S)N2c3ccccc3-n3cccc3[C@H]2c2cccnc2)cc(C(F)(F)F)c1`, for which the Potency was > 9.22 µM (inactive).

Consider `COC(=O)[C@](C)(N)Cc1ccc(O)cc1`, for which the Potency was > 46 µM (inactive).

With `Cc1ccccc1CNc1ncnc2c1ncn2[C@@H]1O[C@@H](CO)[C@H](O)[C@@H]1O`, the Potency is > 46 µM (inactive).

With `Nc1cc(C(=O)O)[nH]c(=O)n1`, the Potency is > 9.22 µM (inactive).
